The list is not random: actives were taken first. Their share in the collection is about 2.3%.
CHRM1 agonist: human M1 muscarinic receptor agonists, primary screen, Fluo-8 calcium fluorescence, CHO-K1 cells, HTS; CHO-K1 hM1, agonist mode; 0% DMSO, 100% acetylcholine EC100; activation, % at 3 µM; Muscarinic acetylcholine receptor M1 (Homo sapiens), P11229; AID 588814, 2011; hit rate 0.33% among 360,000;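 active = activation above the run's mean compound activation plus 3 SD, cut at about 16% in these data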;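 also: peak over basal fluorescence ratio within a 140 s kinetic read after compound addition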
Target sequence (P11229 whole entry, looked up): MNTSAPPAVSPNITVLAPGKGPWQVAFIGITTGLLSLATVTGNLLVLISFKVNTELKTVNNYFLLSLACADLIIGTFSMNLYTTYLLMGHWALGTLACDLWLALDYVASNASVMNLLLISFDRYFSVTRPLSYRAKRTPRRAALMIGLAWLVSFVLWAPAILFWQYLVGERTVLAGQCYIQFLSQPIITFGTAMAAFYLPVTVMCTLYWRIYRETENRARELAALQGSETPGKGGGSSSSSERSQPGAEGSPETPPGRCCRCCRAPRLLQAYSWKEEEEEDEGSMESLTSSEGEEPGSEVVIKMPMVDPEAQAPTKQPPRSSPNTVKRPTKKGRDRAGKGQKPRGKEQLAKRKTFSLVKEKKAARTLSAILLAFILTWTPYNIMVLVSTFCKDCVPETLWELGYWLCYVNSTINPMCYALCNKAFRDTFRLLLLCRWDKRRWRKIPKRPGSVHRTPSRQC
CHO-K1 Ca antag: counter-screen for M1 antagonists: effect in parental CHO-K1 cells. ATP-induced calcium, Fluo-8 fluorescence. inhibition, % at 3 µM. hit rate 0.6% among 360,000. AID 602250;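 active = inhibition above a per-plate cutoff, the plate's mean sample inhibition plus 3 SD, cut at about 24% in these data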;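 also: 0% = DMSO plus EC80 ATP and 100% = DMSO alone without ATP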
M1 ag parental: counter-screen for M1 agonists: effect in parental CHO-K1 cells. Fluo-8 calcium fluorescence; scaled to maximal ATP response, vehicle zero. activation, % at 3 µM. hit rate 0.48% among 360,000; in the data active = activation above about 15%;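 also: untransfected CHO-K1 host cells lacking M1 receptor as counterscreen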
M1 PAM parental: nonselective calcium activators in parental CHO-K1 cells, primary screen, counter-screen for M1 PAM project, cell-based, Fluo-8 calcium fluorescence, full deck, 1536-well. ATP EC20; 0% at ATP EC20, 100% at ATP max. AID 602247, 2012. activation, % at 3 µM. hit rate 0.02% among 360,000;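 active = activation above the run cutoff, the mean activation of all test compounds plus 3 SD, cut at about 40% in these data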;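 also: peak over basal fluorescence ratio in a 140 s read after ATP addition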
M1 antag: human M1 muscarinic receptor antagonists, primary screen, CHO-K1 cells, Fluo-8 calcium fluorescence, 1536-well | hit rate 1.3% among 360,000 | CHO-K1 hM1, ACh EC80 antagonist | inhibition, % at 3 µM;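 active = percent inhibition above its own plate's cutoff, namely the mean of that plate's compound wells plus 3 SD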;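 also: peak over basal fluorescence ratio during 140 s after agonist addition; 0% = ACh EC80 plus DMSO and 100% = DMSO alone without agonist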
CHRM1 PAM: human M1 muscarinic receptor positive allosteric modulators, primary screen, CHO-K1 cells, Fluo-8 calcium fluorescence, 1536-well; activation, % at 3 µM; Muscarinic acetylcholine receptor M1 (Homo sapiens), P11229; CHO-K1 hM1, ACh EC20; 0% = ACh EC20, 100% = maximal ACh; AID 588819, 2011; hit rate 0.088% among 360,000; in the data active = activation above about 19%, passing the limit was not always enough
The depositor's hits bear a star.

SMILES | CHRM1 agonist | CHO-K1 Ca antag | M1 ag parental | M1 PAM parental | M1 antag | CHRM1 PAM
COC(=O)c1cc(NC(=S)NCc2ccc(Cl)cc2)cc(C(=O)OC)c1 | 15 | 24* | 13 | -5 | 16 | -4
COc1cccc(CN2CCCC(C(=O)c3ccc4c(c3)OCO4)C2)c1O (stereo not given) | -7 | -16 | 1 | 15 | 41* | -24
COc1ccc(Cc2c(C3CCCCC3)nc3c(C)cc(Br)cn23)c(C)c1 | -7 | 4 | 0 | 4 | 20 | -22
C#Cc1cccc(Nc2nc(NCCOC)nc3ccsc23)c1 | 2 | 0 | 11 | -2 | 22 | -22
O=c1cc2oc3cc(O)c(O)cc3c(-c3ccccc3O)c-2cc1O | 26* | -1 | 11 | 2 | 10 | -10
CC1=C(C(=O)Nc2ccccc2)C(c2ccco2)C(C#N)=C(SCC(=O)OC(C)C)N1 (stereo not given) | -1 | 14 | 4 | 1 | 33* | -10
CC1CCC(NC(=O)c2[nH]c(C(F)(F)F)nc2-c2ccccc2)CC1 (stereo not given) | 1 | -10 | 2 | 4 | -10 | -5
CC(c1ccccc1)n1ccnc1CO (stereo not given) | -2 | -2 | 0 | -3 | 3 | -2
Cc1ccc(S(=O)(=O)Cc2ccc(C(=O)N3CCN(c4cc(C)ccc4C)CC3)o2)cc1 | -1 | -3 | 0 | 9 | -9 | 8
CCN(CC)CCN1c2ccccc2Sc2ccccc21 | -5 | -4 | 5 | 5 | 100* | -24
Nc1c(C(=O)C2CC2)sc2nc(-c3ccccc3)cc(C(F)(F)F)c12 | 3 | 75* | 109* | -1 | -8 | 11
O=C(C1COc2ccccc2O1)N1CCN(c2ccccc2Cl)CC1 (stereo not given) | -6 | -2 | 0 | 15 | -11 | 9
Cc1cc(C)c[n+](CC(=O)c2ccc(NC(=O)c3ccccc3)cc2)c1 | -5 | -13 | 0 | 7 | -5 | 6
CCOc1ccc(S(=O)(=O)Nc2nc3ccccc3nc2-n2ccc(=NC(=O)c3ccccc3C)cc2)cc1 | 21* | 25* | 24* | -4 | 26 | -9
CC(=O)N1CCc2cc(S(=O)(=O)N3CCc4ccccc43)ccc21 | 1 | 9 | 15* | 1 | 60* | -23
O=C(NCCc1cccc(Cl)c1)c1ccc(Cl)c([N+](=O)[O-])c1 | -7 | 2 | 5 | 5 | -2 | -12
O=c1sc2ccccc2c(N2CCCC2)c1[N+](=O)[O-] | 3 | 1 | 0 | 4 | -8 | 8
CCN1C(=O)[C@H]2[C@@H](c3ccc(C(F)(F)F)cc3)N[C@]3(CCCN(Cc4ccc(C(F)(F)F)cc4)C3=O)[C@H]2C1=O | -6 | -15 | 0 | 12 | -15 | 6
O=C(Nc1cc2c3c(c1)CC(=O)N3CCC2)c1ccc(Br)o1 | -2 | 4 | 0 | -14 | 1 | 1
Cc1cccc(N2C(=O)N3[C@H]4c5ccccc5OC[C@@H]4[C@@H](c4ccccc4)[C@@]3(C)C2=O)c1 | -2 | -32 | 2 | 33 | -8 | 9
COc1ccc(C(c2nnnn2C2CCCCC2)N2CCN(C/C=C/c3ccccc3)CC2)cc1 (stereo not given) | -7 | -2 | 0 | -10 | 87* | -26
CN1CCN(c2ccc(Cl)cc2NC(=O)CN2C(=O)NC(C)(c3ccccc3)C2=O)CC1 (stereo not given) | -4 | 2 | 1 | 24 | -7 | 5
CCCCn1c(N)c(N(CCOC)C(=O)c2cnc(C)cn2)c(=O)[nH]c1=O | -3 | 4 | 6 | 6 | -6 | 5
Cc1nc2nc(C)n(CCN3CCOCC3)c(=O)c2c(-c2cccc([N+](=O)[O-])c2)c1C(=O)CCCCCCCCCCN1CCC(c2ccccc2)(c2ccccc2)CC1 | -1 | 9 | 6 | 12 | 100* | -29
O=C(O)CCC(=O)OCCCc1cc2ccccc2c(=O)o1 | 2 | 0 | 0 | -10 | -7 | 13
SMILES | CHRM1 agonist | CHO-K1 Ca antag | M1 ag parental | M1 PAM parental | M1 antag | CHRM1 PAM
Cc1ccc(S(=O)(=O)NCc2ccccc2)cc1C(=O)N(C)CC(=O)Nc1c(Cl)cccc1Cl | -3 | -10 | 3 | -16 | -1 | 2
CC(=O)Nc1ccc(S(=O)(=O)Nc2ccc(Cc3ccncc3)cc2)cc1 | -9 | 7 | 2 | 6 | 9 | -1
CC1(c2ccc(OC(F)F)cc2)NC(=O)N(CC(=O)Nc2ccc(S(N)(=O)=O)cc2)C1=O (stereo not given) | -3 | -2 | 0 | -5 | 11 | -3
O=C(Nc1ccncc1)c1cc2ccccc2cc1O | 4 | -8 | 16* | 5 | 2 | -4
COCCC1CCCCN1C(=O)c1cc(COc2ccc(-n3cncn3)cc2)on1 (stereo not given) | 6 | 25* | 15 | -17 | 31* | -4
CCOC(=O)N1CCN(C(=O)c2ccc(OCC)c(OCC)c2)CC1 | -3 | 37* | 0 | -9 | -5 | -5
CCOc1ccc(NC(=O)COc2ccc(C(=O)NCCc3ccccc3)cc2)cc1 | -2 | 29* | 1 | -12 | -1 | 1
COc1cc(OC)cc(C(=O)NCC(=O)NC(C)c2ccccc2)c1 (stereo not given) | 1 | 8 | 0 | -7 | 75* | 6
COc1ccc2c(c1OC)C(=O)N1C2SC(C)(C)[C@H]1C(=O)NC(C)C (stereo not given in full) | -4 | -10 | 0 | 9 | -14 | 9
CC1(c2ccc3c(c2)OCCO3)NC(=O)N(CC(=O)Nc2ccccc2F)C1=O (stereo not given) | 12 | 30* | 1 | -19 | -6 | 9
OCC#CCSc1nnc(-c2ccncc2)o1 | -4 | 37* | -1 | 4 | 7 | 5
CN(C)C(=O)/C(=C\c1ccc(-c2cccc([N+](=O)[O-])c2)o1)NC(=O)c1ccccc1 | -3 | -14 | 2 | 10 | -8 | 8
COc1ccccc1CN(Cc1nc2ccccc2c(=O)[nH]1)S(=O)(=O)c1ccc2ccccc2c1 | -7 | -2 | 2 | -11 | 43* | -25
COc1cccc(/C(C#N)=C/c2c(-c3ccc(Cl)cc3)nc3c(C)cccn23)c1 | -5 | -13 | 0 | 10 | 48* | -22
CC1(C)CCN2CCC(C)(C)c3c(O)ccc1c32 | 23* | 26* | 34* | 3 | 25 | -10
CCNc1nc(CN2CCCCC2)nc2scc(-c3ccccc3)c12 | -11 | 8 | 2 | 9 | 65* | -30
c1ccc(CN2CCN(CCOCCOc3ccc4c(c3)CCC4)CC2)cc1 | -3 | -11 | 13 | 4 | 29* | -19
CCOc1ccc2nc(NS(=O)(=O)c3ccc4c(c3)n(C)c(=O)n4C)sc2c1 | -2 | 26* | 0 | 9 | -3 | 7
